Source: PubChem BioAssay
Rows were chosen to be rich in hits. Some 10% of all compounds tested hit in one or more screens of this group.
HP1b binding inh: blocks HP1-beta chromodomain binding to methylated histone tails; 390,000 compounds, 0.56% hits; P83916; Potency, µM (series often up to 114 µM), for the others: at the top dose activity change, negative = inhibition, usual class: inhibitors; AlphaScreen HP1-beta / biotin-H3K9me3 peptide binding; also: nearly all actives have a fitted effect of over 70% in size
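HP1-beta protein (50 nM final) preincubated 30 min at room temperature with biotinylated H3(1-18)K9me3 peptide (50 nM) in PBS pH 7.4, 0.01% Tween-20, then compound added for 30 min. AlphaScreen streptavidin donor/nickel chelate acceptor beads (10 ug/mL final), 30 min dark, luminescence read.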
BAZ2B inh: inhibitors of human BAZ2B bromodomain | 360,000 compounds, 4.4% hits | Potency, µM (doses to about 114 µM), for the others: top-dose activity change, negative = inhibition, most hits filed as inhibitors | AlphaScreen BAZ2B-H3K14Ac peptide displacement; also: % is scaled to controls: 0 for no effect and ±100 for the full control effect; nearly all actives have a fitted effect of over 60% in size
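Inhibition is scored as reduced AlphaScreen emission. The BAZ2B/b-H3(5-23)K14Ac complex (50 nM each) in PBS pH 7.4, 0.01% Tween-20 meets compound (up to 110 uM) for 30 min at RT before bead addition.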
GLS inh: blocks human kidney-isoform glutaminase activity | O94925 | GLS enzymatic activity, qHTS titration | Potency, µM (doses to about 45.5 µM), for the others: at the top dose activity change, negative = inhibition, hits mostly inhibitors | 410,000 compounds, 0.21% hits | AID 624170; also: % is scaled to controls: 0 for no effect and ±100 for the full control effect
Target sequence (O94925 whole entry, looked up, canonical isoform): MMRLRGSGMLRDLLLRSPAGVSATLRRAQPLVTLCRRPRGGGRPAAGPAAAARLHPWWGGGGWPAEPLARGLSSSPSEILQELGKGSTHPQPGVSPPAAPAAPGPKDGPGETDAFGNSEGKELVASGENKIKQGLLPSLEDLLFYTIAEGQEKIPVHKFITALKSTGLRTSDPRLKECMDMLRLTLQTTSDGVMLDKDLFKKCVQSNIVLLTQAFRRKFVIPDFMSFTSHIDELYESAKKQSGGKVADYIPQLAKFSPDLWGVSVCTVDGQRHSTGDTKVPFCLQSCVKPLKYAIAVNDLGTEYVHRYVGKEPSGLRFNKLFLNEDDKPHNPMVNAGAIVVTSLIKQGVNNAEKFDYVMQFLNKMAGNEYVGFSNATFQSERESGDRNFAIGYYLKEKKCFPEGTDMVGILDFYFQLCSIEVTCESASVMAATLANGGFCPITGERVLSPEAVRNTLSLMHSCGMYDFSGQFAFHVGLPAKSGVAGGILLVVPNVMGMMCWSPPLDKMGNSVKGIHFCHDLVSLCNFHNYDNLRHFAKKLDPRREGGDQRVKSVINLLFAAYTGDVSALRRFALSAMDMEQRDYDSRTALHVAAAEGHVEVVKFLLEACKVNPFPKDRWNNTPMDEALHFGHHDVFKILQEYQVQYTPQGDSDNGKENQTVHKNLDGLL
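Read-out is an Amplex red fluorescence increase coupled through glutamate oxidase and HRP, measured before and after 30 min room-temperature incubation. hKGA is in 45 mM KH2PO4 (pH 8.2) with 0.02% Tween-20; glutamine added as 1mM solution.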
L3MBTL1 block: L3MBTL1 (human) inhibition | Q9Y468 | AlphaScreen L3MBTL1–H3K9me1 peptide binding | Potency, µM (top dose mostly 57.1 µM), inactives show at the highest dose activity, negative = inhibition, usual class: inhibitors | 230,000 compounds, 0.66% hits; also: % is scaled to controls: 0 for no effect and ±100 for the full control effect; nearly all actives have a fitted effect of over 60% in size
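Read-out is AlphaScreen signal from streptavidin donor and nickel chelate acceptor beads (10 ug/mL final each) bridging L3MBTL1 (50 nM) and biotinylated K9-monomethylated H3(1-15) peptide (75 nM), after 30 min compound exposure at room temperature.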
JMJD2A Tudor: blocks the human JMJD2A Tudor domain; AlphaScreen JMJD2A-Tudor / H3K4me3 peptide binding; Potency, µM (top dose mostly 114 µM), without a hit: at the highest dose activity change, negative = inhibition, usual class: inhibitors; 390,000 compounds, 4.4% hits; also: % is scaled to controls: 0 for no effect and ±100 for the full control effect; nearly all actives have a fitted effect of over 50% in size
G9a inh: G9a (human) methyltransferase inhibition; Q96KQ7; Potency, µM (top dose mostly 102 µM), inactives show top-dose activity, negative = inhibition, most hits filed as inhibitors; G9a H3K9 monomethylation, AlphaScreen, 2 h; 350,000 compounds, 8.8% hits; AID 504332; also: % is scaled to controls: 0 for no effect and ±100 for the full control effect; nearly all actives have a fitted effect of over 75% in size
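Chemiluminescent proximity detection of H3K9 monomethylation, read after 10 min bead incubation in the dark. Reaction: 20 nM G9a, 500 nM biotin-H3K9 peptide, 20 uM SAM cofactor, 2 h, room temperature, following 15 min enzyme-compound preincubation.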
Active calls of the source: *; ? = inconclusive; . = no result shown; ! = not active in a repeat; [ ] = another dose, or the depositor's remark. Calls follow the shape of the dose curve; as a rule, active = well fitted curve in the direction sought with a large enough effect; inconclusive = small, poorly fitted or top-dose-only effect, or another doubt; inactive = no such curve, though single readings can be large; an effect the other way counts as inactive or inconclusive. Potency is read from the fitted curve at half-maximal effect.

SMILES | HP1b binding inh | BAZ2B inh | GLS inh | L3MBTL1 block | JMJD2A Tudor | G9a inh
CCOC(=O)c1c(NC(=O)COc2ccc(Cl)cc2Cl)sc2c1CCCCC2 | 43% | 2% | -7% | . | 4% | 9%[59 µM]
CCCCC[C@H](CC(=O)NO)C(=O)N[C@H](C(=O)N1CCC[C@H]1CO)C(C)C | . | . | . | . | . | 9.5µM*!
O=C(CN1C(=O)C2(SCC(=O)N2c2ccc(F)c(F)c2)c2ccccc21)NCCc1ccccc1 (stereo not given) | 28% | 6%[57.1 µM] | 4% | . | -20% | -7%[59 µM]
CC(=O)c1cc2c(cc1NC(=O)CN1CCCCC1C)OCO2 (stereo not given) | ? | 79µM* | 15% | . | 20µM* | 13µM*
Cc1c(Cl)cccc1-c1ccc(C(=O)N2CCN(c3ccc([N+](=O)[O-])cc3)CC2)o1 | 16% | -37% | -11% | -1% | -24% | ?
CCC(=O)N1CCc2cc(Br)cc(S(=O)(=O)N3CCN(c4ccc(C)cc4)C(C)C3)c21 (stereo not given) | 32% | 1% | -1% | . | -9% | 9%[59 µM]
COc1cc2c(cc1OC)C(c1cccs1)N(C(=O)c1cccc(S(=O)(=O)N(C)C)c1)CC2 (stereo not given) | 4% | -29% | 4% | -4% | ? | 50µM*
COc1ccccc1NC(=O)CN1CC(=O)Nc2ccccc21 | 37% | . | -2% | -7% | 9% | 20µM*
CCCn1c(=O)c2sccc2n2c(CCCC(=O)NCCc3ccc(Cl)cc3)nnc12 | 2% | -13% | -11% | . | -8% | -23%[59 µM]
COC(=O)c1ccccc1-c1ccc(/C=C2\C(=O)N(c3ccccc3)N=C2c2ccccc2)o1 | 1.4µM* | 3.2µM* | 2% | -4% | ? | 7.1µM*
CCS(=O)(=O)C1=NN2C(=N)/C(=C\c3ccc(OC(=O)c4ccco4)c(Br)c3)C(=O)N=C2S1 | . | 50µM* | . | . | . | -17%[59 µM]
O=C1CCCC2=C1C1(CCCCC1)N=C(Nc1nc3ccccc3o1)N2 | 2% | -14% | 14% | -13% | ? | -23%[59 µM]
Cc1ccc(C(=O)NC(=S)NNC(=O)COc2ccc([N+](=O)[O-])cc2)cc1 | -19% | 3% | -5% | . | 25µM* | 3.5µM*
O=C(Nc1ccc2c(c1)OCCO2)c1coc2ccccc2c1=O | 62% | 9% | -2% | 10% | 28µM* | 8%[59 µM]
Cc1cc(Nc2cccc(Br)c2)n2c(nc3ccccc32)c1C#N | 17% | ? | -2% | . | -18% | ?
O=C(C1=C(O)C(=O)N(CCN2CCOCC2)C1c1ccc(Br)cc1)c1cc2ccccc2o1 (stereo not given) | 29% | ? | -5% | . | 6% | ?
CCOC(=O)NN=C1c2ccccc2-c2ccccc21 | 36% | -2% | -16% | 4% | -5% | 13%[59 µM]
CCC(C)NC(=O)c1cc2cc(S(=O)(=O)N3CCCCC3)ccc2n1C (stereo not given) | 19%[57 µM] | 4% | 4% | . | -12% | 14%[59 µM]
CCc1ccccc1NC(=O)Cn1nc(CC)n2c(cc3sccc32)c1=O | 22% | -1% | -5% | . | -8% | 1%[59 µM]
Cc1nnc(N2CCN(c3cccc(C(F)(F)F)c3)CC2)c2c1nnn2Cc1ccccc1 | 34% | 1% | 3% | . | -12% | 8%[59 µM]
C#CCN(C)CC/C=C1\c2ccccc2CSc2ccccc21 | -20% | ? | -18% | -15% | -5%[11.4 µM] | 14µM*
Cc1ccc(C(=O)N/C(=C\c2ccc(-c3ccccc3[N+](=O)[O-])o2)C(=O)NCCCN2CCOCC2)cc1 | 0% | ? | 12% | . | ? | 45µM*
S=c1[nH]c2cc3c(cc2[nH]1)OCCO3 | 3% | -13% | -25% | 0% | -32% | 3.5µM*
O=C(Nc1cc(C(F)(F)F)ccc1Cl)C(NCc1ccccc1)c1ccccc1 (stereo not given) | 63% | 17% | -6% | 23% | 24% | 21%[59 µM]
C#CCOCCOCCOCCNc1nc(N2CCN(C(=O)C([C@@H](C)CC)n3cc(C(N)COC(=O)C(F)(F)F)nn3)CC2)nc(N2CCN(C(=O)[C@H](Cc3cc4ccccc4[nH]3)n3cc(C(N)CO)nn3)CC2)n1 (stereo not given in full) | 29% | . | 35% | . | 50µM* | .
SMILES | HP1b binding inh | BAZ2B inh | GLS inh | L3MBTL1 block | JMJD2A Tudor | G9a inh
Cc1nc2sccn2c(=O)c1S(=O)(=O)Nc1cc(C(F)(F)F)ccc1Cl | 14% | -8% | -4% | . | -11% | 0%[59 µM]
O=C(N=C1c2ccccc2CN1c1ccc(F)c(F)c1)c1cccnc1 | 37% | -10% | 0% | -24% | -14% | -30%
CC1C(=O)N2CCCc3cc(NC(=O)COc4ccc(Cl)cc4)cc1c32 (stereo not given) | 15% | -3% | -4% | 4% | -9% | 50µM*
Cc1cc(C)n(CC(=O)Nc2ccc(F)c(F)c2)c(=O)c1C#N | 15% | -8% | 11% | . | -10% | 17%[59 µM]
Cc1ccccc1-n1nnnc1SCC(=O)Nc1ccc(N2CCN(C)CC2)cc1 | 38% | -32%[57.1 µM] | 39% | . | ? | 50µM*
CCN(CC)CC(=O)NN(Cc1ccccc1)c1ccccc1 | ? | 79µM* | -6% | 6% | 18µM* | 28µM*
Cc1ccc(C)c(NC(=O)Cn2cc(S(=O)(=O)N3CCCC3)c(S(=O)(=O)N3CCCC3)c2)c1 | 22% | -7%[57.1 µM] | 0% | . | -1% | -9%[59 µM]
COCCn1c(SCC(=O)Nc2cccnc2Cl)nc2cc(Cl)ccc2c1=O | 24% | 6% | 2% | -6% | -6% | -28%[2.33 µM]
Cc1ccc(NC(=O)CSc2nc(C3CCCC3)nc3c2c(=O)n(C)c(=O)n3C)c(C)c1 | 14%[57 µM] | 2% | 4% | . | -11% | 31%[59 µM]
Cn1c(C23CC4CC(CC(C4)C2)C3)n[nH]c1=S | 0% | 6% | 10% | 11% | 5.6µM* | 22µM*
CC(NC(=O)Nc1ccc([N+](=O)[O-])cc1)C(c1ccccc1)N1CCOCC1 (stereo not given) | 11% | 16% | 1% | -10% | -28% | 40µM*
Cc1ccc(-n2c(N)c(C(=O)NCc3cccnc3)sc2=S)cc1 | ? | 0% | -13% | -13% | -23% | 10µM*
CC1CCCN(c2ccc(C(=O)NCc3ccco3)cc2[N+](=O)[O-])C1 (stereo not given) | ? | 45µM* | 3% | -23% | 56µM* | ?
O=c1/c(=C/c2ccc(O)c([N+](=O)[O-])c2)sc2nc3ccccc3n12 | ? | ? | 0% | -9% | 45µM* | ?
COc1ccc(NC(=O)N2CCc3c([nH]c4ccc(OC)cc34)C2c2ccc(OC)cc2)cc1 (stereo not given) | 1% | ? | 4% | . | ? | ?
